Assay results: PubChem BioAssay AID1628 (Sanford-Burnham Center for Chemical Genomics, 2009)
Out of some 190,000 compounds screened, about 930 (0.49%) were called active. Some of the results follow. Measured potencies and affinities stand elsewhere. Values without a mark were called inactive.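 Rule for the calls: active = z-score of insulin promoter reporter brightness in nuclei below -3 at 5 µM, with at least 500 cells counted; inconclusive = wells with under 500 cells, flagged as toxic or sparse; inactive = the rest.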

Assay: insulin promoter down-regulators in MIN6 cells, imaging, high-content screening, mouse beta cells (AID 1628)
Settings: MIN6 insulin promoter GFP reporter, at 5 µM, stronger effect = lower value
With Cc1ccc([N+](=O)[O-])cc1NC(=O)c1cccs1 the z-score was 3.18.
CCCCC(=O)Nc1ccc2c(c1)nc1n2CCSC1 showed a z-score of 3.16.
For CN(C)c1ccc(N/C=C/C(=O)c2ccc(F)cc2)cc1, the z-score was -5.01 (active).
With Cc1ccc(S(=O)(=O)NCc2ccncc2)c(C)c1C the z-score was -6.46 (active).
For O=C1c2cccc3c(N4CCCCC4)ccc(c23)C(=O)N1c1ccc(O)cc1, the z-score was 6.1.
For O=C(NNS(=O)(=O)c1ccc(F)cc1F)c1csc(-c2cccnc2)n1, the z-score was -3.45 (active).
In the case of CCc1ccc2[nH]c(=O)c(CN(Cc3nnnn3C3CCCC3)C3CCCCC3)cc2c1, the z-score is reported as -3.09 (active).
CC1(C)C=Cc2c(c3c(c4c(=O)c(-c5ccc(O)cc5)coc24)OC(C)(C)CC3)O1 showed a z-score of -0.78.
COc1ccccc1-n1c(N)cc(=O)nc1SCC(=O)Nc1cc(C)on1 showed a z-score of 2.37.
For COC(CNC(=O)c1ccc(Cn2c(=S)[nH]c3cc4c(cc3c2=O)OCO4)cc1)OC, the z-score was 3.48.
For Cc1nc(CN(C)C(=O)c2cc(COc3ccc4ncccc4c3)on2)cs1, the z-score was -5.59 (active).
In the case of CCCCNC(=O)CSc1cc(=O)n(C)c2ccccc12, the z-score is reported as -4.57 (active).
For Cn1c(CNc2nc3ccccc3n2C)nc2ccccc21, the z-score was 1.15.
In the case of CCOC(=O)c1c(NC(=O)c2ccccc2)sc2c1CCc1ccccc1-2, the z-score is reported as -5.18 (active).
With CCCCn1nnnc1SCC(=O)Nc1cccc(C)n1 the z-score was -4.7 (active).
Compound Cc1cccc(NC(=S)NNC(=O)c2csc(C(C)C)c2)c1 has a z-score of 1.31.
For COc1ccccc1N1CCN(c2cc(C)nc3nc(C)nn23)CC1, the z-score was 1.58.
For COc1ccc(NC(=S)N(CCCN2CCOCC2)C(C)c2cc3cccc(OC)c3o2)cc1 (stereo not given), the z-score was 2.54.
With O=C(Nc1nc(-c2ccc3c(c2)OCO3)cs1)c1ccncc1 the z-score was -4.14 (active).
For C=CCN1C(=O)/C(=C\c2ccc(OC(=O)c3ccco3)c(OC)c2)SC1=S, the z-score was 1.03.
For Cc1ccc(C)c(Cn2c(C)nc3c(sc(=S)n3-c3ccccc3)c2=O)c1, the z-score was 2.17.
Compound Cc1ccn2c(=O)cc(C)nc2c1 has a z-score of 2.27.
Compound Cc1ccc(S(=O)(=O)CCSc2nc(C)cc(C(F)(F)F)c2C#N)cc1 has a z-score of 10.9.
For CCCN1C=CC(=CC=C(C#N)C#N)C=C1, the z-score was 4.99.
For CC(=O)Nc1ccc2nc(NC(=O)COc3ccccc3C)sc2c1, the z-score was 2.47.
Compound Cc1onc(-c2c(Cl)cccc2Cl)c1C(=O)NCc1ccco1 has a z-score of -0.41.
For CN(C)N(C)C(=O)C(O)(c1ccccc1)c1ccccc1, the z-score was -3.03 (active).
For COc1ccc(NC(=O)CSc2nnc(-c3cccs3)n2C)cc1OC, the z-score was 3.55.
For Cc1sc(-n2c(C)cc(/C=N/n3cnnc3)c2C)c(C#N)c1C, the z-score was -4.46 (active).
With CN(C)C(=O)CSc1nnc(-c2cnccn2)n1C the z-score was 0.77.
Compound O=C(CCn1c(=O)sc2ccccc21)Nc1cccnc1 has a z-score of 0.79.
With O=C(NN=C1CCN(Cc2ccccc2)CC1)c1cc(Br)ccc1O the z-score was 1.47.
Compound O=c1c(-c2ccccc2)coc2cc(O)ccc12 has a z-score of 0.33.
Compound O=C(NC1C=CS(=O)(=O)C1)c1sc2ccccc2c1Cl (stereo not given) has a z-score of 3.86.
Work on Cc1cc(C)nc(N2CCC(C(=O)Nc3ccc4c(c3)OCCO4)CC2)n1 yielded a z-score of 3.37.
With S=C(Nc1ccccc1Cl)N(CCCN1CCOCC1)Cc1ccco1 the z-score was -4.9 (active).
In the case of COc1ccccc1N/C(N)=N/c1nc(C(F)(F)F)cc(=O)[nH]1, the z-score is reported as 3.34.
For Cc1ccc(C(=O)Nc2ccccc2C(=O)NCc2ccco2)cc1S(=O)(=O)N1CCCCC1, the z-score was -3.27 (active).
For COc1ccc(CCNC(=O)c2cnc3scc(C)n3c2=O)cc1OC, the z-score was 0.78.
In the case of COc1ccc(S(=O)(=O)N2CCN(c3ccc4nnc(-c5ccc(F)cc5)n4n3)CC2)cc1, the z-score is reported as -4.36 (active).
Compound COc1ccccc1NC(=O)/C=C1\SCC(=O)N1C has a z-score of 4.67.
In the case of COCCSc1nnc(NC(=O)c2ccc([N+](=O)[O-])cc2)s1, the z-score is reported as 0.48.
CN1CC=C2C(C#N)=C(N)C(C#N)(C#N)[C@H](c3cccs3)[C@H]2C1 gave a z-score of 10.3.
For CC(=O)Nc1ccc(Nc2c3ccccc3nc3ccccc23)cc1, the z-score was -3.01 (active).
For Oc1c(C(c2ccccn2)N2CCCCC2)cc(Cl)c2cccnc12 (stereo not given), the z-score was -5.13 (active).
Cc1cc(C2C(C#N)=C(N)Oc3n[nH]c(C)c32)c(C)s1 (stereo not given) gave a z-score of 3.37.
For Nc1c(C(=O)N/N=C/c2ccccc2Cl)oc2nc(-c3ccccc3)cc(-c3ccco3)c12, the z-score was 6.17.
For O=C(O)c1cc(-c2ccc(/C=C3/SC(=S)N(Cc4ccccc4)C3=O)o2)ccc1Cl, the z-score was 4.28.
For COc1ccc(C2C3=C(CCCC3=O)Nc3ccc4ncccc4c32)cc1OC (stereo not given), the z-score was 2.27.
In the case of Cc1ccc(-c2nnc(N3CCN(C(=O)c4ccco4)CC3)c3ccccc23)cc1, the z-score is reported as -4.39 (active).
In the case of C#CCOCCOCCOCCNc1nc(N2CCN(C(=O)[C@H](CCCCN)n3cc(CCCC)nn3)CC2)nc(N2CCN(C(=O)[C@H](CCCCN)n3cc(CCCC)nn3)CC2)n1, the z-score is reported as -4.64 (active).
For N#Cc1cccc(NC(=O)CSc2ccc3c4c(cccc24)C(=O)c2ccccc2-3)c1, the z-score was 4.94.
Work on O=C(/C=C/c1ccc2ccccc2n1)c1cc(Br)ccc1O yielded a z-score of 4.36.
For CCCOc1ccc(-c2nn(-c3ccccc3)cc2/C=C2\SC(=S)N(C3CCS(=O)(=O)C3)C2=O)cc1 (stereo not given), the z-score was 4.83.
Work on CN(C)/C=N/c1sc2c(c1C#N)CCC2 yielded a z-score of -0.51.
In the case of Cc1cccc2cc3c(N)c(C(=O)N4CCc5ccccc54)sc3nc12, the z-score is reported as 4.42.
With Cc1ccc2nc(/C(C#N)=C\c3ccc(N4CCOCC4)o3)[nH]c2c1 the z-score was 15.9.
In the case of N#Cc1cccc(NC(=O)COC(=O)CCc2nc3ccccc3c(=O)[nH]2)c1, the z-score is reported as 1.59.
With COc1ccc(CN(CC2CCC(C(=O)O)CC2)C(=S)Nc2cccc(C)c2)cc1 (stereo not given) the z-score was 3.65.
For COc1cc(NC(=O)c2ccccc2)c(OC)cc1NC(=O)CN1CCOCC1, the z-score was -3.01 (active).
Cc1ccccc1-n1ncc2c(SCC(=O)NCc3cccs3)ncnc21 showed a z-score of 3.57.
In the case of CCOc1ccc2[nH]c(=O)c(CN(Cc3ccco3)C(CC)c3nnnn3Cc3ccccc3)cc2c1 (stereo not given), the z-score is reported as -2.78.
In the case of Cc1ccc(S(=O)(=O)N(C)c2ccc(C(=O)N3CCCCC3)cc2)cc1, the z-score is reported as -5.08 (active).
Compound CCOc1ccc(OCC)c(-c2c(=O)n(OCc3ccc(Cl)cc3)c3ccccc3[n+]2[O-])c1 has a z-score of 3.34.
For CCCCN1C(=O)C2(NNc3ccccc3O2)c2ccccc21 (stereo not given), the z-score was 4.38.
CCN1/C(=C/c2cc[n+](CCCS(=O)(=O)[O-])c3ccccc23)Sc2ccccc21 showed a z-score of 6.08.
With Cc1cc2nc(C3CCN(Cc4nnnn4Cc4cccs4)CC3)[nH]c2cc1C the z-score was -3.92 (active).
Work on CC(O)c1nc2ccccc2n1CCOc1ccccc1 (stereo not given) yielded a z-score of 1.64.
CC(C)(C)S(=O)(=O)c1ccccc1C(=O)O gave a z-score of -1.55.
In the case of Cc1ccc(C(OCC(O)CNC(C)c2ccccc2)c2ccccc2)cc1 (stereo not given), the z-score is reported as -3.13 (active).
COc1cc(NC(=O)Cn2cnc3sc(C)c(S(=O)(=O)N4CCN(C)CC4)c3c2=O)cc(OC)c1OC gave a z-score of 1.41.
With Cc1nc2c(ccc3nc(NC(=O)C4CC4)sc32)s1 the z-score was 2.
In the case of O=C(Nc1ccccc1)N1CCSc2ccccc21, the z-score is reported as -3.05 (active).
With Cc1nnc(SCC2=C(C(=O)O)N3C(=O)C(NC(=O)Cn4nc(C)c(Cl)c4C)C3SC2)s1 (stereo not given) the z-score was 1.08.
In the case of COc1ccc(NC(=O)c2[nH]c(C)c(C(C)=O)c2C)cc1Cl, the z-score is reported as 3.83.
Compound COc1cc(N2CCCC2)c(OC)cc1/C=C(/C#N)c1cccc(F)c1 has a z-score of 3.95.
Compound COc1cc(OC)cc(C(=O)Nc2cccc(C(C)=O)c2)c1 has a z-score of 3.53.
In the case of CCOC(=O)C1CCCN(CC(=O)Nc2c(C(=O)OC)[nH]c3ccc(C)cc23)C1 (stereo not given), the z-score is reported as -3.29 (active).
Work on COc1ccc(C(=O)Nc2ccc3nc(C)sc3c2)cc1OC yielded a z-score of 1.51.
In the case of CC(=O)Nc1ccc(N=Cc2c(O)c(C(=O)Nc3ccccc3)cc3ccccc23)cc1, the z-score is reported as 3.59.
For CCOc1ccc2[nH]c(=O)c(CN(Cc3cccs3)C(CC)c3nnnn3C(C)(C)CC)cc2c1 (stereo not given), the z-score was -3.01 (active).
With CCN(CC)c1ccc(/C=C(/C#N)c2nc3ccc(C)cc3[nH]2)c(OC(C)C)c1 the z-score was 10.8.
O=S1(=O)N=C(N(CCO)/N=C/c2ccncc2)c2ccccc21 gave a z-score of 2.42.
O=C(C1=C(O)C(=O)N(c2nccs2)C1c1ccccc1)c1cc2ccccc2o1 (stereo not given) showed a z-score of 13.5.
Work on COc1cc(S(=O)(=O)N2CCOCC2)ccc1NC(=O)COC(=O)C12CC3CC(CC(C3)C1)C2 yielded a z-score of 3.88.
With Cc1c(-c2cc(C(=O)O)on2)cnn1C the z-score was 1.94.
With O=C(OCC(=O)N1CCN(c2ccccc2)CC1)c1cccc(Cl)c1 the z-score was 1.29.
With Cc1cc(-c2ccccc2)cc(-c2ccccc2)[n+]1C the z-score was -5.05 (active).
CCOC(=O)CSc1nc2ccc(Nc3nc(N4CCOCC4)nc(N4CCOCC4)n3)cc2s1 gave a z-score of -0.17.
With Cc1ccc(C)c(N=Nc2ccc(O)c3ncccc23)c1 the z-score was -4.77 (active).
COC(=O)CSc1nc2ccccn2c(=O)c1C=O showed a z-score of 4.58.
O=c1oc2c3c4c(cc2c(C(F)(F)F)c1CCN1CCOCC1)CCCN4CCC3 gave a z-score of 7.75.
In the case of N#C/C(=C\N1CCN(Cc2ccc3c(c2)OCO3)CC1)c1nc2ccccc2s1, the z-score is reported as 3.92.
O=C(O)CCCC(=O)Nc1c(F)c(F)c(F)c(F)c1F gave a z-score of 0.09.
Compound CCC(=O)Nc1ccc(C(=O)OCC(=O)c2ccc(C)c([N+](=O)[O-])c2)cc1 has a z-score of 3.37.
